Molecules are shown by their SMILES. Inconclusive results are not listed. Calls of active or inactive are those of the source. The call rests on the fitted dose curve; in most records, active means well fitted curve in the direction sought with a large enough effect; inconclusive means small, poorly fitted or top-dose-only effect, or another doubt; inactive means no such curve, though single readings can be large; an effect the other way counts as inactive or inconclusive.
Potency means the concentration at half of the fitted maximal effect.

One test is described as follows: qHTS of pediatric cancer cell lines to identify multiple opportunities for drug repurposing: Confirmatory screen for TC32 cells (AID 1347118).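 Further: cells exposed to compound for 48 h before the read; nearly all actives have a fitted effect of over 65% in size.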 The note with it: TC32 Ewing sarcoma cells viability qHTS; series mostly up to 45.9 µM. In a few lines:
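Measured quantity: luminescence from CellTiter-Glo, reflecting metabolically active TC32 cells following 48 h of compound. Curves came straight from multi-point titrations, with 8 or 11 points in primary and 11 in confirmatory screening.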
Take `C[C@@]1(C(=O)Nc2ccc(F)nc2)CCCN1c1nc(Nc2cc(C3CC3)[nH]n2)c2cccn2n1`: the Potency is 233 nM (active).

On to `CCOC(=O)[C@H](CCc1ccccc1)N[C@@H](C)C(=O)N1CCCC1C(=O)O` (some centres undefined), for which the Potency was 7370 nM (active).

`COC(=O)Nc1ccc(-c2nc(N3CCOCC3)c3cnn(C4CCN(C(=O)OC)CC4)c3n2)cc1`: the Potency is 3690 nM (active).

Take `Nc1ncnc2c1ncn2[C@@H]1O[C@H](CO)[C@@H](O)[C@@H]1O`: the Potency was 7370 nM (active).

As to `COc1cc([C@@H]2c3cc4c(cc3[C@@H](O[C@@H]3O[C@@H]5CO[C@@H](C)O[C@@H]5[C@H](O)[C@@H]3O)[C@H]3COC(=O)[C@H]23)OCO4)cc(OC)c1O`, the Potency is 657 nM (active).

Take `CON(C)C(=O)N1N=C(c2cc(F)ccc2F)S[C@]1(CCCN)c1ccccc1`: the Potency was 11.7 nM (active).

Regarding `CCC[C@H](Nc1nc(-c2ccc(NC(=O)NCC)c(OC)c2)ncc1C)c1cccnc1`, the Potency was 117 nM (active).

`CCC(c1ccc(O)cc1)C(CC)c1ccc(O)cc1` (centres undefined): the Potency is 3690 nM (active).

As to `CC(C)CN(C[C@@H](O)[C@H](Cc1ccccc1)NC(=O)O[C@H]1CO[C@H]2OCC[C@H]21)S(=O)(=O)c1ccc(N)cc1`, the Potency entry was “inactive”.

Consider `CN(C(Cc1ccc(OS(=O)(=O)c2cccc3cnccc23)cc1)C(=O)N1CCN(c2ccccc2)CC1)S(=O)(=O)c1cccc2cnccc12` (centres undefined), for which the Potency was 3690 nM (active).

Take `CC(C)n1c(C=C[C@H](O)C[C@H](O)CC(=O)O)c(-c2ccc(F)cc2)c2ccccc21`: the Potency was 16500 nM (active).

For the compound `Cc1ccccc1-n1c(Cn2nc(-c3cccc(O)c3)c3c(N)ncnc32)nc2cccc(C)c2c1=O`, the Potency entry was “inactive”.

Consider `Nc1ccn([C@@H]2O[C@H](CO)[C@@H](O)[C@H]2O)c(=O)n1`, for which the Potency was 329 nM (active).

For `CSc1cccc(Nc2ncc3cc(-c4c(Cl)cccc4Cl)c(=O)n(C)c3n2)c1`, the Potency is 2930 nM (active).

Turning to `COc1cc2nccc(Oc3ccc(NC(=O)Nc4cc(C)on4)c(Cl)c3)c2cc1OC`, the Potency is 18500 nM (active).

Take `C[C@@]1(c2cc(-c3cncnc3)c(F)cc2F)CCSC(N)=N1`: the Potency was 8270 nM (active).

In the case of `CC[C@H](NC(=O)[C@H](C)NC)C(=O)N1C[C@@H](O)C[C@H]1Cc1c(-c2[nH]c3cc(F)ccc3c2C[C@H]2C[C@H](O)CN2C(=O)[C@H](CC)NC(=O)[C@H](C)NC)[nH]c2cc(F)ccc12`, the Potency was 2930 nM (active).

`CCNC(=O)c1noc(-c2cc(C(C)C)c(O)cc2O)c1-c1ccc(CN2CCOCC2)cc1`: the Potency was 82.7 nM (active).

In the case of `Nc1ccc(-c2ccc3ncc4ccc(=O)n(-c5cccc(C(F)(F)F)c5)c4c3c2)cn1`, the Potency is 73.7 nM (active).

Another test is described as follows: qHTS of pediatric cancer cell lines to identify multiple opportunities for drug repurposing: Confirmatory screen for MG 63 (6-TG R) cells (AID 1347119). Further: nearly all actives have a fitted effect of over 55% in size. The note with it: MG-63 (6-TG resistant) osteosarcoma viability; series mostly up to 45.9 µM. In a few lines: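 Viability after 48 h compound treatment at 37C, 500-1,000 cells/well, read as ATP luminescence with CellTiter-Glo. Primary screens used 11-point (MIPE, 0.78 nM-46 µM) or 8-point (NPC, 0.59 nM-46 µM) final concentrations; follow-up screens used 11-point dilutions.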
`C[C@H](c1ccc(F)cc1CCCC(=O)O)N(c1cc(F)ccc1F)S(=O)(=O)c1ccc(Cl)cc1`: the Potency result is “inactive”.

Regarding `CON(C)C(=O)N1N=C(c2cc(F)ccc2F)S[C@]1(CCCN)c1ccccc1`, the Potency is 20.8 nM (active).

In the case of `CC(C)CN(C[C@@H](O)[C@H](Cc1ccccc1)NC(=O)O[C@H]1CO[C@H]2OCC[C@H]21)S(=O)(=O)c1ccc(N)cc1`, the Potency result was “inactive”.

As to `CN(C)CCN(C)C(=O)c1ccc(NC(=O)Nc2ccc(-c3nc(N4CCOCC4)c4ccn(CC(F)(F)F)c4n3)cc2)cc1`, the Potency was 329 nM (active).

Consider `CCNC(=O)c1noc(-c2cc(C(C)C)c(O)cc2O)c1-c1ccc(CN2CCOCC2)cc1`, for which the Potency was 147 nM (active).
